Source: PubChem (National Center for Advancing Translational Sciences (NCATS))
aSyn yeast inh – rescues yeast growth from alpha-synuclein toxicity. AID 652106. Potency, µM (top dose mostly 46.1 µM), inactives show at the top dose growth rescue (activation), usual class: activators. Yeast expressing alpha-synuclein, growth rescue, BacTiter-Glo, 24 h. 0.14% of 370,000 active; note: % of control where 0% means no effect; nearly all actives have a fitted effect of over 65% in size
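Galactose-induced alpha-syn yeast (OD600=0.02, raffinose-pregrown) + pinned cpd, 24 hr, 30 deg C; growth by BacTiter-Glo luminescence. Growth restoration scores as activation.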
TDP-43 yeast inh – rescues yeast growth from TDP-43 toxicity; TDP-43 expressing yeast growth rescue, BacTiter-Glo, 24 h; Potency, µM (top dose mostly 46.1 µM), without a hit: at the highest dose growth rescue (activation), usual class: activators; 1.8% of 410,000 active; AID 652104; note: % of control where 0% means no effect; nearly all actives have a fitted effect of over 50% in size
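Growth rescue of TDP-43-toxic yeast measured as ATP luminescence (BacTiter-Glo). Cells grown to mid-log in raffinose, induced in galactose at OD600=0.02, exposed to compound 24 hr at 30 deg C.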
Abeta rescue – compounds reversing amyloid beta toxicity in yeast. yeast expressing A-beta42, growth rescue, OD600, 48 h; response scale: 0% DMSO, 100% iron-clioquinol control. Potency, µM (titrated, usually from 46.1 µM), actives largely listed as activators. 0.063% of 410,000 active. AID 1347071; note: nearly all actives have a fitted effect of over 55% in size
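Yeast A-beta toxicity model in growth medium with pinned compounds, 48 h at 30 C; growth read as absorbance at 600 nm. Normalized to FeCl3/clioquinol equimolar mix (positive) and DMSO (negative).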
FUS yeast rescue – FUS proteinopathy suppression in yeast | S. cerevisiae FUS-expressing, growth rescue, OD600, 24 h | Potency, µM (highest dose often 76.6 µM), most hits filed as activators | 0.24% of 390,000 active | AID 1347120;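 note: plate controls were DMSO vehicle for no effect and reference control for full effect; nearly all actives have a fitted effect of over 55% in size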
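Galactose (2%) drives FUS expression in yeast precultured in raffinose; seeding density OD 0.005. Test compounds incubated 24hr at 30C and 99% humidity before absorbance at 600 nm was measured.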
Starred values were filed as active, the others as inactive; i = inactive; ? = inconclusive; . = no result shown; ! = not confirmed by another sample; [ ] = dose if it differs, or a comment. Hits are enriched below; roughly 2.1% of the tested compounds scored in any of these assays. Calls come from the whole dose curve; as a rule, active = well fitted curve in the direction sought with a large enough effect; inconclusive = small, poorly fitted or top-dose-only effect, or another doubt; inactive = no such curve, though single readings can be large; an effect the other way counts as inactive or inconclusive. Potency is the fitted concentration of half-maximal effect.

SMILES	aSyn yeast inh	TDP-43 yeast inh	Abeta rescue	FUS yeast rescue
CCCC(=O)N(C)c1ccc(/C=C2\C=Cc3ccccc32)cc1	5%	.	.	.
CCc1cc2cc3c(cc2nc1SCC(=O)N1CCN(C(=O)c2ccco2)CC1)OCO3	4%	9%	i	i
Cc1ccc(S(=O)(=O)N2C[C@H]3[C@H]4C(=O)N(Cc5ccccc5)C(=O)[C@H]4CC(=O)[C@H]3[C@@H]2c2ccccc2Cl)cc1	-1%	25%	i	i
O=C1c2ccccc2C(=O)N1CCc1csc(-c2ccccc2)n1	?	13µM*	i	i
O=C(CCn1c(=O)c2cccn2c2cccnc21)N1CCN(c2cccc(Cl)c2)CC1	18%	20µM*!	i	i
COc1cccc(-c2nc(SCC(=O)Nc3ccc4c(c3)OCCO4)c(-c3ccc(C)cc3)[nH]2)c1	.	20µM*	i	?
COc1ccc(C(C)=O)cc1CSc1nnc(Nc2ccc(C)cc2C)s1	?	20µM*	i	i
N#CCSc1nnc(COc2cccc3ccccc23)n1-c1ccccc1	0%	20µM*	i	i
Cc1ccc(C)c(S(=O)(=O)c2nnn3c2nc(N2CCCCC2)c2sccc23)c1	.	10%	i	i
Cc1ccc(NC(=O)c2cc(C)nn2-c2ccccc2)cc1	2%	18µM*	i	i
CCOC(=O)C1CCN(S(=O)(=O)c2ccc3[nH]c4c(c3c2)CCCC4)CC1	17%	?	i	i
O=C(CSCc1ccc(Cl)cc1)N1CCOCC1	1%	6%	i	i
O=C(c1c[nH]c(C(=O)C(Cl)(Cl)Cl)c1)c1ccc(F)cc1Cl	-2%	8.9µM*	i	i
N#CCC[C@H]1CC[C@]2(CCCN(C(=O)c3ccno3)C2)O1	.	.	.	i
COc1ccc(S[C@]2(C(=O)N3CCN(c4ncccn4)CC3)CC(=O)N(C(=O)CCc3ccccc3)[C@@H]2c2ccc(OC)cc2)cc1	.	.	.	i
CCOc1ccccc1NC(=O)CCC(=O)Nc1ccccc1OCC	-3%	12%	i	i
CN(C)c1ccc(NC(=O)CSc2nc3ccccc3c(=O)n2C2CCCCC2)cc1	7%	19%	i	?
CCn1c(COc2cccc(C)c2)nnc1SCC(=O)Nc1cccc(C(=O)O)c1	-1%	5%	i	i
CC(C)n1nnnc1C1(C)CCCCC(=O)N1Cc1cccc(C(F)(F)F)c1 (stereo unspecified)	.	.	.	i
Nc1nc(Nc2ccccc2Br)nc(C(F)(F)F)n1	-5%	18µM*	i	i
N#C/C(=C\c1cccs1)Sc1nc2ccccc2s1	-6%	?	i	.
Cc1ccnc2nc(C(=O)OCCOc3cccc(Br)c3)nn12	-13%	16µM*	?	i
COc1ccc(Cn2cc(COC(=O)NCC(C)C)nn2)cc1	.	.	.	i
CSc1nc(N)n2nc(C(C)(C)C)cc2n1	-15%	18µM*	i	i
Cc1ccc(CNC(=O)c2oc3ccc(S(=O)(=O)N4CCC5(CC4)OCCO5)cc3c2C)cc1	4%	-8%	i	25µM*
SMILES	aSyn yeast inh	TDP-43 yeast inh	Abeta rescue	FUS yeast rescue
CSc1ccc(C2=CC(=O)C[C@H](c3ccc(F)cc3)C2)cc1	6%	22µM*	i	i
Cc1cc(OC(=O)c2ccc(C(C)(C)C)cc2)c([N+](=O)[O-])c(=O)[nH]1	9%	16µM*	i	i
O=C(c1cc(COc2ccc(F)cc2Cl)on1)N1CCN(c2cnccn2)CC1	1%	32µM*	i	.
O=C(Cc1c(F)c(F)c(F)c(F)c1F)Nc1nc(-c2ccccc2)cs1	-9%	20µM*	i	i
CCN(C(=O)C(=O)c1c(C)[nH]c2ccccc12)c1ccccc1	0%	.	.	.
O=C(OC12CCCN(C1)/C(=C/c1ccc(Cl)cc1)C2)C1CCCCC1 (stereo unspecified)	.	.	.	i
Cc1ccc(O)c(N=NC2=C(O)CC(C)(C)CC2=O)c1	7.1µM*	12%	?	.
Cc1cccc(OCC(=O)Nc2ccc3c(c2)OCCO3)c1	-2%	18µM*	i	i
CN(C)c1ccc(-c2nnc(SCC(=O)NCc3ccco3)n2C)cc1	-2%	.	.	.
COc1ccc(Br)cc1CNC(=O)c1cc(=O)[nH]c2ccc(S(=O)(=O)N3CCCCC3)cc12	.	19%	i	i
O=C(CCC1N=C2c3ccccc3N=C(SCc3ccc(Cl)cc3)N2C1=O)NCCc1ccccc1 (stereo unspecified)	.	15%	i	32µM*
O=C1CC(c2ccco2)Cc2[nH]c(=O)c(C(=O)Nc3ccccc3)cc21 (stereo unspecified)	0%	.	.	.
COc1ccc(N2CCCN(CC(=O)Nc3ccc(Cl)c(Cl)c3)CC2)cc1	.	.	.	i
COc1ccc2c(c1)CC[C@@H]1[C@@H]2CC[C@]2(C)[C@@H](C(C)=O)C[C@@H]12	9%	3%	i	i
COC(=O)[C@@]12CCCN1[C@H](c1ccc(-c3ccc4c(c3)OCO4)c(OC)c1)[C@H]1C(=O)N(C)C(=O)[C@H]12	0%	16%	i	?
CN1CCCc2ccccc21	4%	.	.	.
O=[N+]([O-])/C=C/c1cn(Cc2ccc(F)cc2)c2ccccc12	8%	13µM*	i	i
CCc1c(C)nc2ncnn2c1NC1CCCc2ccccc21 (stereo unspecified)	8%	22%	13µM*	i
C#CCN1CC(N(C)CCOC(=O)c2cccs2)CS1(=O)=O (stereo unspecified)	.	.	.	i
CC1(C)CC2(CCO1)N1CC3(C)CN2CC(C)(C1)C3=O (stereo unspecified)	0%	3.2µM*	i	.
CCSc1ccccc1C(=O)N1CCN(c2nc3ccccc3s2)CC1	.	18µM*	i	i
COc1cc(F)c(C2=CC(=O)C[C@H](c3ccc(Cl)cc3)C2)cc1F	0%	?	i	i
CC(C)CC(NC(=O)OC(C)(C)C)c1cn([C@@H](CCCCNC(=O)OC(C)(C)C)C(=O)N2CCN(C(=O)OC(C)(C)C)CC2)nn1 (stereo partly specified)	0%	1%	i	7.9µM*
COc1ccccc1CCNC(=O)c1ccc(Br)s1	12%	14µM*	i	i
COc1cc(Nc2ncnc3onc(-c4ccc(Cl)cc4)c23)cc(OC)c1	0%	17%	i	i
COc1ccc(-n2c(C)nc3c(cnn3-c3ccc(C)c(C)c3)c2=O)cc1Cl	.	1%	i	i
Brc1ccccc1-c1nnc(-c2cccnc2)o1	0%	16µM*	i	i
NNC(=O)c1cc2ccccc2[nH]1	-15%	.	i	i
